{"source": "ChEMBL document CHEMBL4513216", "about": "“Probing the Open Global Health Chemical Diversity Library for Multistage-Active Starting Points for Next-Generation Antimalarials” (ACS Infect Dis, 2020)", "note": "In all, about 69,000 compounds went through this assay and about 8,600 (12%) showed an effect of 50% or more. The full list was thinned out, with strong results kept by preference.", "data": [{"system": "Plasmodium berghei", "assay": "Screen against P. berghei liver stage (PbLuc), transformed with Luciferase, at 10uM", "type": "functional, HepG2", "conditions": "tested at 10 uM", "units": {"INHIBITION": "%"}, "values": [{"smiles": "O=C(Nc1ccccc1)N1CC(C(=O)N2CCCC2)C2(CCOCC2)C1", "note": "(stereo not given)", "INHIBITION": -9.71}, {"smiles": "CCn1cc(CN2CCCN(C(=O)c3ccoc3)CC2)cn1", "INHIBITION": 41.2}, {"smiles": "CC(=O)NCCNC(=O)CN1CCCC1Cn1nc(C)nc1C", "note": "(stereo not given)", "INHIBITION": 1.56}, {"smiles": "O=C1NC2(CCN(Cc3cccs3)CC2)CC1c1ccncc1", "note": "(stereo not given)", "INHIBITION": 59.1}, {"smiles": "Cn1ccnc1C(=O)NC[C@@H]1OC[C@H]2CN(CC3CC3)CC[C@H]21", "INHIBITION": 20.4}, {"smiles": "Cn1nc(C(=O)N2CC(Oc3nc4c(Cl)cccc4s3)C2)ccc1=O", "INHIBITION": 29.6}, {"smiles": "O=C(NCC1CCCO1)c1coc(Cn2cnc3ccccc32)n1", "note": "(stereo not given)", "INHIBITION": 69.1}, {"smiles": "Cc1cccc2c1ccn2CC(=O)NC[C@@H]1CCCN2CCCC[C@H]12", "INHIBITION": 51.9}, {"smiles": "C[C@@H](O)[C@H](NC(=O)c1csc2nc(-c3ccccc3F)cn12)C(N)=O", "INHIBITION": 76.9}, {"smiles": "O=C(C1CC1)N1CCC2(CCN2Cc2ccc(F)cc2)C1", "note": "(stereo not given)", "INHIBITION": 9.97}, {"smiles": "CN1CCN(C(=O)c2cccn2C)Cc2cccnc21", "INHIBITION": 16.4}, {"smiles": "CCCOc1cccc(C(=O)Oc2cc(=O)n3cccc(C)c3n2)c1", "INHIBITION": 22.6}, {"smiles": "O=C(C1CC1)N1CCOC2(CCNCC2)C1", "INHIBITION": 36.7}, {"smiles": "CN(C)c1ncc(C2Nc3cc(Cl)ccc3C3=NCCCN32)cn1", "note": "(stereo not given)", "INHIBITION": 48.4}, {"smiles": "Cc1ccc(C)c(Sc2nccn(C)c2=O)c1", "INHIBITION": -13.1}, {"smiles": "COc1cccc(CN2C[C@@H]3COC[C@]3(CN3CCOCC3)C2)c1", "INHIBITION": 29.9}, {"smiles": "Cc1cc(C(F)(F)F)nc(CNC(=O)CCC2CCCN(C)C2)n1", "note": "(stereo not given)", "INHIBITION": 29.4}, {"smiles": "OCc1cc2ccccc2nc1NCC1CC1", "INHIBITION": 59.1}, {"smiles": "Cc1nc(-c2ccsc2)ccc1C(=O)N(C)CC1CC1", "INHIBITION": 27.7}, {"smiles": "CC(=O)Nc1ccc(SCC(=O)NCC2CCCO2)nn1", "note": "(stereo not given)", "INHIBITION": -4.83}, {"smiles": "COCC(C)NC(=O)c1cc(C)n(-c2cccc(OC)c2)c1C", "note": "(stereo not given)", "INHIBITION": 35.9}, {"smiles": "CCOC(=O)N(C)C1CCN(Cc2cnc3ccccn23)CC1", "INHIBITION": 8.12}, {"smiles": "Fc1ccc(COCC2CCN(Cc3ccccn3)CC2)cc1", "INHIBITION": -56.4}, {"smiles": "O=C(C1CCCCC1)N1CCC2(CCCN2CC2CC2)CC1", "INHIBITION": 50.7}, {"smiles": "CCc1nc2c(N3CCC4(CC3)CC(=O)N(CC)C4)ncnc2o1", "INHIBITION": 26.8}, {"smiles": "CN(CCCOc1ccccc1Cl)C(=O)CN1CCNC1=O", "INHIBITION": 17}, {"smiles": "CNc1nc(C2CCCN(C(=O)C(C)(C)OC)C2)nc2c1CN(C)CC2", "note": "(stereo not given)", "INHIBITION": -12.9}, {"smiles": "CCOCC1CN(C(=O)Cc2ccccn2)Cc2c1cnn2C", "note": "(stereo not given)", "INHIBITION": 26.4}, {"smiles": "COc1cccc(CNC(=O)C(C)N2CC(n3nc(C)cc3C)C2)c1", "note": "(stereo not given)", "INHIBITION": 39.8}, {"smiles": "CC(C)c1noc(CCCC(=O)N2CCN(Cc3ccsc3)CC2)n1", "INHIBITION": 21.5}, {"smiles": "O=C(COc1ccc(-n2cccn2)nn1)N1CCCC1", "INHIBITION": -66.4}, {"smiles": "CC(C(=O)N1CCCCCC1)N1CCN(Cc2nccn2C)CC1", "note": "(stereo not given)", "INHIBITION": 37.4}, {"smiles": "CNS(=O)(=O)c1ccc(CN2CCCN(CC(C)C)CC2)cc1", "INHIBITION": 34.1}, {"smiles": "Cc1nc(C)n(CC2CCCN(c3ccc(C#N)cn3)C2)n1", "note": "(stereo not given)", "INHIBITION": -10.6}, {"smiles": "O=C(CO)N1CCC(c2cncc(-c3cccc(Cl)c3)n2)CC1", "INHIBITION": 46.6}, {"smiles": "Cc1noc(OCCOc2ccc(C#N)cc2)n1", "INHIBITION": 18.6}, {"smiles": "O=C(CN1CCCC1Cn1cccn1)NCCOc1cccc(F)c1", "note": "(stereo not given)", "INHIBITION": 48.4}, {"smiles": "O=C(Cn1nc2ccccc2n1)N1CCCn2cncc2C1", "INHIBITION": 1.37}, {"smiles": "Cc1cc(C(=O)NCCC(C)C)ccc1NS(C)(=O)=O", "INHIBITION": 65.6}, {"smiles": "CC(C)(C)c1cc(C(=O)N2CCOC(c3cnccn3)C2)[nH]n1", "note": "(stereo not given)", "INHIBITION": 12.15}, {"smiles": "CN(CC(=O)Nc1ccc(Br)cn1)C(=O)C(C)(C)C", "INHIBITION": -17.6}, {"smiles": "CCc1nc(Cn2ccnc2-c2nccn2C)no1", "INHIBITION": 45.2}, {"smiles": "Cc1nc(-c2ccccc2)ccc1C(=O)N1CCN(CCO)CC1", "INHIBITION": 71.2}, {"smiles": "NC(=O)c1cc(C2CCCN(CCOc3ccc(F)cc3)C2)n[nH]1", "note": "(stereo not given)", "INHIBITION": 27.25}, {"smiles": "CC(C)(C)CC(=O)NS(=O)(=O)c1ccc(F)cc1C(F)(F)F", "INHIBITION": -15.5}, {"smiles": "CNC(=O)CN(C(=O)c1ccccc1)[C@H]1C[C@H]2CCOC[C@H]2C1", "INHIBITION": 8.61}, {"smiles": "CCn1cnnc1CCNS(=O)(=O)N1CCCC1c1ccco1", "note": "(stereo not given)", "INHIBITION": 27.7}, {"smiles": "CN(Cc1cnc(N)nc1)C(=O)c1coc(COc2ccccc2)n1", "INHIBITION": 27.6}, {"smiles": "O=C(CC1CCc2ccccc21)NCCSc1ccccn1", "note": "(stereo not given)", "INHIBITION": -8.25}, {"smiles": "Cc1cnc(N2CC3(CCN(S(=O)(=O)C4CC4)C3)C2)nc1", "INHIBITION": 40.3}, {"smiles": "COCC[C@]1(O)CCN(C(=O)CCn2c(C)cccc2=O)C[C@H]1C", "INHIBITION": 1.94}, {"smiles": "CN1CCOC(CNCCc2ccccn2)C1", "note": "(stereo not given)", "INHIBITION": 39.5}, {"smiles": "CC(C)N1C(=O)CN(CCCO)CC1(C)C", "INHIBITION": -23}, {"smiles": "COc1ccc(N2CCC(NC(=O)c3sccc3C)CC2)cc1", "INHIBITION": 45}, {"smiles": "CC(=O)N(Cc1noc(C2CC2)n1)C1CCN(Cc2cccnc2)C1", "note": "(stereo not given)", "INHIBITION": 25.7}, {"smiles": "N#Cc1c(C2CC2)cc(-c2ccc(F)c(F)c2)nc1N", "INHIBITION": -42.8}, {"smiles": "CC(=O)NC(C)c1ccc(OCC2CC2)c(F)c1", "note": "(stereo not given)", "INHIBITION": 26.8}, {"smiles": "CCOC(=O)C1CCN(C(=O)c2cc(OCC)c3ccoc3c2)CC1", "INHIBITION": -13.9}, {"smiles": "Cc1cc(C)c(CNC(=O)C2CCN(c3cnccn3)CC2)c(=O)[nH]1", "INHIBITION": 12.255}, {"smiles": "CSCC(C)N(C)S(=O)(=O)c1ccc(Cl)cc1C#N", "note": "(stereo not given)", "INHIBITION": 50.8}, {"smiles": "CNc1nc(N2C[C@H](NC(=O)CCOC)[C@@H](C3CC3)C2)nc2c1CCC2", "INHIBITION": 33.4}, {"smiles": "CCOC(=O)[C@@H]1[C@@H](c2ccccc2)CN2CCNC[C@H]12", "INHIBITION": 50.2}, {"smiles": "CCN1CCN(c2nsc(-c3cccnc3)c2C#N)CC1", "INHIBITION": 36.6}, {"smiles": "COc1ccc(N2CCN(C(=O)NC(C)c3nncn3C)CC2)cc1", "note": "(stereo not given)", "INHIBITION": 19.4}, {"smiles": "COCCc1noc(CN2CCCC(Cn3nc(C)nc3C)C2)n1", "note": "(stereo not given)", "INHIBITION": 40.9}, {"smiles": "Cc1cc(C)cc(OCC(O)CN2CCN(c3nccs3)CC2)c1", "note": "(stereo not given)", "INHIBITION": 53.4}, {"smiles": "Cc1cc(C(=O)N(C)S(=O)(=O)C(C)C)ccc1F", "INHIBITION": 61.9}, {"smiles": "CC(C)C1CCCN1C(=O)Nc1ccc(=O)n(C)c1", "note": "(stereo not given)", "INHIBITION": -22.1}, {"smiles": "Cc1ccc(OCC(=O)NS(=O)(=O)Cc2ccccc2)cc1", "INHIBITION": 69.8}, {"smiles": "CCC(C)N(Cc1cccnc1)Cc1cc2c(cc1Cl)OCO2", "note": "(stereo not given)", "INHIBITION": 58.5}]}]}
